Experimental data taken from the supplement of paper PMC6555819.

Test system: PPARg:RXRa DBDmut IVT, anti-RXR (DBD mutation: RXRa K156A/R161A, NR concentration 270 nM, RXRa partner concentration 90 nM)
Experiment: PBM binding z-score (relative to random genomic background probes); higher = stronger binding; sequences stand for … in GC…GCGATTGACAGCGTAGAATGAAGG
How it was run: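 Custom Agilent 4×180K protein-binding microarrays carried double-stranded probes, each with a 34-nt variable region. These regions held direct-repeat seeds, single-nucleotide variants, half-site ablations and random human genomic background sequences. Ligand-free nuclear receptor dimers were incubated on the arrays for 1 h, antibodies against each partner (one per run) detected binding, and scanned fluorescence was regression-normalized. Binding z-scores take the random background probes as reference.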

| Sequence | PBM binding z-score |
| --- | --- |
| CAGCCTAGGTCAAGGCCAGTATAGGAGGAACGTT | 2.48 |
| AGAATGAGGTTAAGATCAGGGTAACAGAATACAT | 3.19 |
| GGAACGAGGGCATTCGAGTTAATAGCATGGCGAT | 3.25 |
| TCTAGTTGGTCACGAAGGTCACACACGACGGGTA | 2.83 |
| AATACAGGGTCATCGTAGGACAGAGTACGCACAG | 2.91 |
| CCTACTGGGACACGAAAGGTCATTGATTCAGTGA | 5.93 |
| ATCTCTAGATAACAAGTTCAGTGAAAGAGAGGAC | -0.504 |
| TAGCCTCGGTCATGGGCCAGTATACCACGCGAAC | -0.58 |
| AGAATGAGGTTACCAAGGATCAGGGAAACGCTTG | 3.39 |
| CCTACCAGGCCAATCTGGGTCACTCAAGGCTTGA | 3.85 |
| TCTCGGAGGAGACGAAAGGTCAGAGCTCGACATC | 0.912 |
| AGTCGAAGTTCACTAGGTAACGTAAGATTCAGCT | 1.76 |
| CGTCAAAGTTCAACTAAGATAACGTAAAGCACGC | 0.308 |
| TAGCCTAGGTCATTGGGCCAGTACAGTACGCATC | 2.86 |
| CGAAATAGGTCAGAACAGGACAGTGAAGGATGAT | 6.51 |
| CCTGCTAGGTCATGGTCAACTAATCTACAGTATG | 4.88 |
| CCTACTGGGCCAAGGACATTGATCAGTCAAAGCA | 3.42 |
| CATCCAAGGTCAATGCTAGGTCAGTGAAAGCATT | 3.38 |
| AGTCAAAGTTCATCTCGGTAACGTAAGATATGCT | 0.386 |
| GCTTGTTGATCAAGGTTAAGAAAGACTAAGCTAA | 0.197 |

| Sequence | PBM binding z-score |
| --- | --- |
| AGTCAAAGTTCAGAACGAGGTAACGTAAAGCACG | 0.0651 |
| CCTACTGGACCAAAGGTCATTGATTCCAATGCTC | 3.51 |
| CCTCGGAGGACAACAGGAGGTCAGAGTTGCCAGA | -0.0815 |
| TCTTGTAGATCAATAGAGGTTAACAAAGTGCGCT | 1.65 |
| GCTGCTAGGTCAACTGATGGTCAGCCAAAGCTCG | 4.84 |
| ACTAGCAGGCCCAGGGTCACTCAAGATTAGTCCG | -0.868 |
| TCTGCTAGGTCAGTTGGTGAGCTAACGAGCTGCC | 2.62 |
| TCTGGGAGGACACGAAGGTCAGAGCTTTCCAGAG | 1.04 |
| ATCGAAAGGTCGTTAGGTGAGTATACAGAAAGGC | 0.388 |
| GCTTACGGGTCAAAGGTTATAGGATGAATAGAAT | 4.59 |
| TCTGCTAGGTCAACGCTGGTCAGCTAATCTGCTA | 4.5 |
| TTACCAAGGTGATCTGAGGTCGTTGATCCAACTC | 0.904 |
| CAGCCGAGGTCAGGGCCAGTATAGGAGGAACGTT | 1.87 |
| CCTCTGAGGACAGAAGGTCAGAGCTGTCCGCTTT | 0.612 |
| TAGCCTAGGTCATTGAGCCAGTATAGTACGCATC | 1.41 |
| AATACAGGGTCATCGTAGGCTAGAGTACGCACAG | 3.07 |
| TTACCAAGGTGAAAGGTCGATGATGCACGCCTTG | 2.4 |
| AAAGACAGGTGATGAAGGTAACTCAGGCTATCAT | 0.0134 |
| CCTAGCAGGCCAATCTGGGTCAATCAAGGCTTGA | 3.86 |
| TCTATTAGTTGAAGGGCAGCCGACGAGTCCGTTT | 2.37 |
